Only some compounds are listed: those with a hit (about 4.7% of all), similar ones and a draw of the others.
ALR H2O2 inh: inhibitors of human sulfhydryl oxidase ALR; AID 485317; inhibition, % (no concentration beside the values); P55789; 290,000 compounds, 3.8% hits; purified ALR, DTT oxidation, H2O2 HRP-luminol luminescence;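 active = mean replicate inhibition above about 79%, with every replicate also reaching it, limit read from the data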
Target sequence (P55789 whole entry, looked up): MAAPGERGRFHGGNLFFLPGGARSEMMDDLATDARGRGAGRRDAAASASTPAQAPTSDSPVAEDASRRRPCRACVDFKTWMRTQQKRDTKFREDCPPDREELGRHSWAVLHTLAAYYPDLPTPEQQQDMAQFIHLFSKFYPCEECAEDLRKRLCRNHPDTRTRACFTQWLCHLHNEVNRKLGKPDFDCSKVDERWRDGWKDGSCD
MLLE-PAM2 inh: inhibitors of microRNA-mediated deadenylation, human PABP1 MLLE binding | P11940 | GST-MLLE / FITC-PAM2 fluorescence polarization | inhibition, % at 20 µM | 360,000 compounds, 0.36% hits | AID 588489; in the data active = inhibition above about 35%, passing the limit was not always enough;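 also: plate controls were DMSO wells with GST-MLLE for no effect and wells lacking GST-MLLE protein for full effect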
Efflux pump mplx: blocks antifungal efflux pumps in multiplex yeast assay | S. cerevisiae Candida pump triplex, Nile Red efflux | inhibition, % at 10 µM | 330,000 compounds, 0.44% hits;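 active = plate passing quality check with inhibition over a set limit, or well fluorescence over plate mean plus 4 SD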;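 also: Nile Red retained in pooled yeast measured as flow cytometry median fluorescence; 0% = buffer negative control and 100% = Enniatin B positive control; higher means more Nile Red kept so more efflux inhibition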
SUMO HTRF inh: SUMOylation inhibition. P63279. HTRF SUMOylation assay, SAE1/SAE2 + UBC9, in vitro. inhibition, % at 35 µM. 290,000 compounds, 0.36% hits. AID 2006; in the data active = inhibition above about 50%, passing the limit was not always enough
eIF4H FP inh: inhibitors of RNA binding by human eIF4H; eIF4H fluorescence polarization binding assay; Q15056; inhibition, % at 35 µM; 290,000 compounds, 0.94% hits;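 also: calls also rest on retests at 20 µM and on dose response follow-up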
PABP polyA inh: blocks human PABP binding to poly(A) RNA. AID 2014. 290,000 compounds, 1% hits. fluorescence polarization. inhibition, % at 35 µM. P11940;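 also: calls also rest on retests at 20 µM and on dose response follow-up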
The depositor's hits bear a star; ? = inconclusive; / = not tested or not shown; + = active, no number; ! = a repeat was not active. Unless noted, no rule for the calls is given here.

SMILES	ALR H2O2 inh	MLLE-PAM2 inh	Efflux pump mplx	SUMO HTRF inh	eIF4H FP inh	PABP polyA inh
CC1=[N+](C)c2c(ccc3cccnc23)C1(C)C	/	-14	/	90*	?	?
CS(=O)(=O)N1CCN(c2ccc([N+](=O)[O-])c(NCc3ccc(Cl)cc3)c2)CC1	-8	-23	0	12	+	122*
CC(C)C(=O)n1nc(-c2cccnc2)nc1NCc1cccs1	97*	-3	0	-14	3	-1
O=C(O)c1ccc(C=C(c2nc3ccccc3s2)c2nc3ccccc3s2)cc1	48	-26	0	23	4	-8
N=C1/C(=C/c2ccc(OC(=O)c3ccco3)cc2)C(=O)N=C2SC=CN12	98*	-27	0	9	6	9
Nc1ccc2nc(-c3ccc(Cl)cc3)[nH]c2c1	99*	-15	0	47	10	22
COc1cc2c(cc1OC)CN(C(=O)CN1CCN(S(=O)(=O)c3ccccc3Br)CC1)CC2	-4	-6	0	10	9	6
Oc1ccc(O)c(-c2cnns2)c1	99*	-12	0	-10	24	4
Cc1ccc(N2CCN(c3ccc(NC(=O)CCC(=O)O)cc3)CC2)cc1	64	1	0	-5	-3	0
COc1ccc(CNC(=O)c2cn(Cc3ccccc3OC)c(=O)s2)cc1	/	-3	/	/	/	/
Cc1ccc2c(c1)[C@H]1[C@H](CO2)[C@H](c2ccccc2)[C@]2(C)C(=O)NCC(=O)N12	-2	13	0	/	/	/
COc1ccc(CN2C(=O)Cc3c2nc(N)c2c(N)nc(N4CCOCC4)c(C#N)c32)cc1	-28	-19	0	101*	?	47
CCOC(=O)CSC1=C(C#N)C(=O)NC(c2ccc(OC)c(OC)c2)S1 (stereo unspecified)	99*	48*	0	-26	-7	-2
COc1cccc(/C=C2/C(=O)NN(c3ccc(F)cc3)C2=O)c1	?	18	0	-9	9	4
CCCCCNc1nc(NCCCO)c(C#N)c2c1CN(C)CC2	-2	19	0	40	127	120
Cc1cccc(C)c1C(O)c1ncc(-c2ccccc2Cl)[nH]1 (stereo unspecified)	/	6	/	/	/	/
CC(C(=O)Nc1ccc2c(c1)OCO2)n1cnc2c1c(=O)n(C)c(=O)n2C (stereo unspecified)	-12	6	0	/	/	/
COc1ccc(NC(=O)C2Cc3ccccc3CN2C(=O)c2ccccc2)cn1 (stereo unspecified)	/	71*	0	-5	?	?
O=c1[nH]c2cc3c(cc2cc1CN(CCCO)Cc1nnnn1Cc1ccc(F)cc1)OCO3	/	46*	0	21	4	-5
CCOc1ccccc1-n1c(=S)sc2c(=O)n(-c3ccc(C)cc3)c(=S)[nH]c21	/	21	0	6	+	58*
COc1ccccc1CNC(=O)COC(=O)c1cc2ccccc2o1	-2	-10	0	/	/	/
Cc1cccc(-n2nc(C)c3c(C(=O)O)cc(-c4cccs4)nc32)c1	8	2	0	18	6	20
Cc1ccc(N(CC(=O)NCC2CCCO2)C(=O)CCC(=O)Nc2nccs2)cc1 (stereo unspecified)	1	12	0	15	-9	12
Cc1cccc(NC(=S)NC(=O)Cc2ccccc2)c1C	-3	21	0	-10	3	8
O=C(NC1CCS(=O)(=O)C1)c1cccc(Cl)c1 (stereo unspecified)	3	5	0	/	/	/
SMILES	ALR H2O2 inh	MLLE-PAM2 inh	Efflux pump mplx	SUMO HTRF inh	eIF4H FP inh	PABP polyA inh
COc1ccc(Cc2c(O)nc(SCC(=O)NC34CC5CC(CC(C5)C3)C4)[nH]c2=O)cc1	24	41*!	0	11	-4	4
CCCCCCCC(=O)N/N=C/c1ccco1	43	6	0	19	-8	-12
Cn1nc(C(C)(C)C)cc1C(=O)N1CCCC(c2cc(C(=O)Nc3ccccc3Cl)no2)C1 (stereo unspecified)	/	-13	/	/	/	/
CCCNC(=O)c1ccc2c(=O)c(O)c(-c3ccsc3)[nH]c2c1	34	17	0	53*	6	13
COc1ccc(C(C(=O)NCCC(C)C)N(CCN2CCOCC2)C(=O)Cn2nnc3ccccc32)c(OC)c1 (stereo unspecified)	-8	-4	0	0	12	4
Cc1ccc(C(=O)OCC(=O)Nc2ccccc2N2CCOCC2)cc1	92*	-2	0	-9	100	-4
CC(C)CN1C(=O)C(=O)N(CC(=O)c2ccc3c(c2)CCCC3)C1=O	16	0	0	/	/	/
CCc1nnc(NS(=O)(=O)c2ccc(NC(=S)NC(=O)c3ccccc3)cc2)s1	96*	23	0	4	3	2
CCOC(=O)C1=C(Cc2ccc(F)cc2)C(=O)c2ccccc2C1=O	64	16	0	8	5	7
O=C(O)c1ccc(N/N=C/c2ccc(-c3ccc(Br)cc3)o2)cc1	/	0	0	21	55	7
CCn1c(SCC(=O)Nc2ccccc2OC)nc(O)cc1=O	98*	10	0	23	6	13
CC(C)NC(=S)N/N=C/c1c[nH]c2ccccc12	74	-4	0	-6	-1	-10
COc1ccc(C(=O)NCc2nnc(SCC(=O)c3ccccc3)o2)cc1	42	-47	0	2	-1	4
CC1=C(C(=O)N(C)C)CC(CC(=O)NC2CC2)C(=O)N1Cc1ccccc1 (stereo unspecified)	/	-17	/	/	/	/
Cc1ccc(-n2[nH]c(C)c(/C=N/NC(=O)c3ccc(O)cc3O)c2=O)cc1	94*	6	0	-8	7	12
Nc1nnc(SCC(=O)OCC(=O)Nc2ccc(Br)cc2)s1	99*	-1	1	5	-14	-2
CCOC(=O)NC(=O)/C(C#N)=N/Nc1c(F)cccc1F	/	15	0	10	-1	15
O=C(CC(c1ccccc1)c1ccccc1)Nc1ccc(O)cc1	99*	-1	0	7	13	-4
CCOCCCNC(=O)c1ccc(-n2c(=S)[nH]c3ccccc3c2=O)cc1	84*	-13	0	-15	0	14
Cc1nc(C#N)c(N/N=C/c2c(F)cccc2Cl)o1	98*	-20	0	-8	6	8
CCOc1ccc(NC(=O)N(CCN2CCOCC2)Cc2ccc3c(c2)CCCN3CC)cc1	100*	21	0	-4	1	1
O=C(Cn1cccc1C(=O)c1ccccc1)NCCc1ccc(Cl)cc1	-2	3	0	/	/	/
CCCCNC(=O)CS(=O)Cc1nc(-c2cccc(Cl)c2)oc1C (stereo unspecified)	100*	16	0	3	-1	2
COc1ccc2c3c(cccc13)OC2=O	-4	0	0	9	-4	2
CN(CC(=O)Nc1ccc(F)cc1[N+](=O)[O-])C1CCS(=O)(=O)C1 (stereo unspecified)	-3	18	0	/	/	/
C=CCn1c(NS(=O)(=O)c2ccccc2)c(S(=O)(=O)c2ccc(C)cc2)c2nc3ccccc3nc21	0	-5	0	/	2	-4

Source: PubChem (several laboratories)
